Consider seven compounds from PubChem BioAssay (EPA / NIEHS).

Inconclusive results are not listed. Active and inactive are the calls of the source. The calls were made as follows, unless noted: active = hit-call score of the fitted dose curve at least 0.9, where 1 is the maximum; inactive = score below 0.9.

A short description of assay [1]: ATG_M_06_TRANS: Attagene TRANS-FACTORIAL HepG2 Assay for M06 Transcription Factor (Internal Marker) (AID 2282983; active = hit-call score of the fitted dose curve at least 0.9, where 1 is the maximum). To be noted: HepG2 Attagene TRANS M06 internal marker reporter. The gist of the method:
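After a 24 h chemical treatment of transfected HepG2, RNA underwent DNase I treatment, reverse transcription and reporter-specific PCR; labelled, HpaI-digested products were sized by capillary electrophoresis. Signal increase relative to DMSO defined activity.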

The nature of assay [2]: ATG_M_32_TRANS: Attagene TRANS-FACTORIAL HepG2 Assay for M32 Transcription Factor (Internal Marker) (AID 2282984; active = hit-call score of the fitted dose curve at least 0.9, where 1 is the maximum;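 also: transcript level of a background control reporter unit measured by RT-PCR and capillary electrophoresis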). The following applies: HepG2 Attagene TRANS M32 internal marker reporter. The gist of the method: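 Using transiently transfected HepG2 cells exposed to test chemicals for 24 h, reporter transcripts are converted to labelled cDNA fragments and quantified by capillary electrophoresis. DMSO defines the activity baseline.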

Assay [3] concerns the target Transcriptional activator Myb (Homo sapiens) (UniProt P10242). Briefly: ATG_Myb_CIS: Attagene CIS-FACTORIAL HepG2 Assay for human Myeloblastosis (Myb) Proto-Oncogene Transcription Factor (AID 2282986). To be noted: HepG2 Attagene CIS-FACTORIAL Myb reporter transcription; actives raise or lower the signal. The gist of the method: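 Multiplexed cis-reporter system in HepG2: transient transfection, 24 h treatment, mRNA readout by RT-PCR and capillary electrophoresis. Both increases and decreases are scored versus DMSO negative control.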

In assay [4] the target is Nuclear respiratory factor 1 (Homo sapiens) (UniProt Q16656). Nature of the assay: ATG_NRF1_CIS: Attagene CIS-FACTORIAL HepG2 Assay for human Nuclear Respiratory Factor 1 (NRF1) Orphan Gene (AID 2282987). To be noted: HepG2 NRF1 cis-element reporter, Attagene multiplex; actives raise or lower the signal. In outline: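 Endogenous factor activity was captured via cis-element-driven reporter transcripts in HepG2 cells. Following 24 h chemical treatment, transcripts were quantified by RT-PCR and capillary electrophoresis.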

The nature of assay [5]: ATG_NFI_CIS: Attagene CIS-FACTORIAL HepG2 Assay for human Nuclear Factor I (NFI) (AID 2282989). To be noted: HepG2 cis-regulatory reporter, NFI response element transcription; actives raise or lower the signal. In outline: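 Transfected HepG2 liver cells, exposed 24 h, supplied total RNA for oligo(dT) reverse transcription and reporter-specific PCR. Labelled, HpaI-cut fragments were sized by capillary electrophoresis; DMSO set the baseline for bidirectional fitting.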

The target of assay [6] is Myc proto-oncogene protein (Homo sapiens) (UniProt P01106). Briefly: ATG_Myc_CIS: Attagene CIS-FACTORIAL HepG2 Assay for human Myelocytomatosis (Myc) Proto-Oncogene Transcription Factor (AID 2282990). To be noted: HepG2, Attagene cis-reporter transcription factor activity; actives raise or lower the signal. The gist of the method: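 HepG2, transient MRTU transfection (cis promoters, endogenous TFs); 24 h dosing; TriZol RNA → oligo(dT) RT → PCR → 6-FAM primer extension → HpaI cut → CE. Bidirectional fit vs DMSO.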

The nature of assay [7]: ATG_NF_kB_CIS: Attagene CIS-FACTORIAL HepG2 Assay for human Nuclear Factor Kappa B (NF-kB) (AID 2282991). To be noted: HepG2 Attagene cis-factorial NF-kB reporter mRNA; actives raise or lower the signal. In outline:
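After 24 h compound incubation, transfected HepG2 cells yield total RNA; reporter cDNA is PCR-amplified, end-labelled with 6-FAM, HpaI-digested and analysed on a genetic analyser. Endogenous factor activity, DMSO-referenced bidirectional fit.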

Assay [8] in a line: ATG_NRF2_ARE_CIS: Attagene CIS-FACTORIAL HepG2 Assay for human Nuclear Factor Erythroid 2 Related Factor 2 (NFR2) response to Antioxidant Response Elements (ARE) (AID 2282992).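 As to AC50: reporter mRNA level measured by RT-PCR and capillary electrophoresis fluorescence.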 The following applies: HepG2 Attagene ARE/NRF2 reporter, transcription factor activity; actives raise or lower the signal. The gist of the method: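 Cis-factorial assay: transfected HepG2 reporter library, 24 h dosing, mRNA readout via RT-PCR/CE; DMSO-referenced bidirectional analysis.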

Assay [9] can be described thus: ATG_Oct_MLP_CIS: Attagene CIS-FACTORIAL HepG2 Assay for human Octamer-Binding Transcription Factor (Oct) (AID 2282993). To be noted: HepG2 Attagene cis-factorial Oct reporter, mRNA; actives raise or lower the signal. In outline: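 Using HepG2 cells bearing transfected cis-reporter constructs, mRNA induction was read after 24 h by fluorescent RT-PCR and capillary electrophoresis, with DMSO defining baseline for gain- or loss-of-signal fits.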

In assay [10] the target is Cellular tumor antigen p53 (Homo sapiens) (UniProt P04637). Briefly: ATG_p53_CIS: Attagene CIS-FACTORIAL HepG2 Assay for human p53 Transcription Factor (AID 2282994). To be noted: HepG2 p53 cis-element reporter, Attagene mRNA; actives raise or lower the signal. In outline: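 Using HepG2 hepatoma cells carrying cis-acting multiplexed reporters, mRNA induction is detected after a 24 h exposure. Gain- and loss-of-signal responses are fitted relative to DMSO-treated cells.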

Assay [11] in a line: BSK_3C_TissueFactor: BioMAP Diversity Plus: 3C Assay for Tissue Factor Biomarker Activity (AID 2282997). To be noted: BioMAP 3C HUVEC, tissue factor biomarker readout; actives raise or lower the signal. In outline: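 Human vascular primary cells (umbilical vein endothelium) received test chemical; Tissue Factor was determined by ELISA at 24 h, and both gain and loss of signal versus DMSO were fitted.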

Assay [12] in a line: BSK_3C_uPAR: BioMAP Diversity Plus: 3C Assay for Urokinase-type plasminogen activator receptor (uPAR) Biomarker Activity (AID 2282998). To be noted: BioMAP 3C HUVEC, uPAR biomarker ELISA; actives raise or lower the signal. The gist of the method:
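In this endothelial cell-based assay, human umbilical vein primary cells were treated with chemicals and harvested at 24 h. uPAR was quantified using ELISA, with gains or losses fitted relative to DMSO controls.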

The nature of assay [13]: BSK_3C_VCAM1: BioMAP Diversity Plus: 3C Assay for Vascular cell adhesion molecule 1 (VCAM1) Biomarker Activity (AID 2282999). The following applies: BioMAP 3C HUVEC, VCAM1 ELISA, cytokine-stimulated; actives raise or lower the signal. The gist of the method: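 Endothelial cells from human umbilical vein are treated with test chemical. At 24 h, VCAM-1 is measured by ELISA, and responses in either direction are fitted relative to DMSO.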

Assay [14] has as its target Glucocorticoid receptor (Homo sapiens) (UniProt P04150). Nature of the assay: ATG_GR_TRANS: Attagene TRANS-FACTORIAL HepG2 Assay for human Glucocorticoid Receptor (GR) (AID 2282978; active = hit-call score of the fitted dose curve at least 0.9, where 1 is the maximum;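 also: activators score as hits since higher reporter transcript over DMSO is fitted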). The following applies: HepG2 Attagene TRANS GR reporter, mRNA transcription. In outline: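 HepG2 transient transfection, multiple reporter units, GAL4-UAS under NR-GAL4 chimera control. 24 h treatment. Reporter mRNA by RT-PCR/CE fluorescence, DMSO as negative control.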

Assay [15] has as its target Nuclear receptor subfamily 4 group A member 2 (Homo sapiens) (UniProt P43354). Briefly: ATG_NURR1_TRANS: Attagene TRANS-FACTORIAL HepG2 Assay for human Nuclear Receptor Related Protein 1 (NURR1) (AID 2282985; active = hit-call score of the fitted dose curve at least 0.9, where 1 is the maximum). To be noted: HepG2 Attagene TRANS reporter, mRNA readout. The gist of the method: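 Cells: HepG2, transiently transfected. Exposure: 24 h. Detection: fluorescence of labelled RT-PCR products separated by capillary electrophoresis; upward fit versus DMSO.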

For assay [16], the target named is Bile acid receptor (Homo sapiens) (UniProt Q96RI1). Nature of the assay: ATG_FXR_TRANS: Attagene TRANS-FACTORIAL HepG2 Assay for Farnesoid X Receptor (FXR) (AID 2282979; active = hit-call score of the fitted dose curve at least 0.9, where 1 is the maximum;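 also: hits raise reporter mRNA above DMSO so AC50 marks FXR activation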). To be noted: HepG2 Attagene TRANS FXR-GAL4 reporter transcription. The gist of the method:
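Read-out: fluorescent reporter transcripts quantified by capillary electrophoresis after RT-PCR of total RNA. Source cells were HepG2 transiently carrying chimeric NR-GAL4 plus GAL4-UAS reporter units, dosed 24 h. Activity fitted upward relative to DMSO baseline.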

The target in assay [17] is Hepatocyte nuclear factor 4-alpha (Homo sapiens) (UniProt P41235). Nature of the assay: ATG_HNF4a_TRANS: Attagene TRANS-FACTORIAL HepG2 Assay for human Hepatocyte Nuclear Factor 4 alpha (HNF4a) (AID 2282982; active = hit-call score of the fitted dose curve at least 0.9, where 1 is the maximum). To be noted: HepG2 HNF4a transactivation reporter, mRNA readout. The gist of the method:
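Transfected HepG2 reporter cells are dosed for 24 h; reporter RNA is reverse-transcribed, amplified, fluorescently labelled and HpaI-digested before CE sizing. Positive-direction fit against DMSO.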

Assay [18] addresses Oxysterols receptor LXR-alpha (Homo sapiens) (UniProt Q13133). Briefly: ATG_LXRa_TRANS: Attagene TRANS-FACTORIAL HepG2 Assay for human Liver X Receptor alpha (LXRa) (AID 2282980; active = hit-call score of the fitted dose curve at least 0.9, where 1 is the maximum). The following applies: HepG2 Attagene TRANS reporter, LXRa transactivation. The gist of the method: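 Read-out: reporter transcript levels by RT-PCR plus capillary electrophoresis, fluorescence intensity. Transiently transfected HepG2, exogenous NR-GAL4 chimera, GAL4-UAS reporters; 24 h compound exposure. Activity = increase over DMSO negative control.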

The target in assay [19] is Oxysterols receptor LXR-beta (Homo sapiens) (UniProt P55055). Briefly: ATG_LXRb_TRANS: Attagene TRANS-FACTORIAL HepG2 Assay for human Liver X Receptor beta (LXRb) (AID 2282981; active = hit-call score of the fitted dose curve at least 0.9, where 1 is the maximum). To be noted: HepG2 Attagene TRANS GAL4-LXRb reporter, mRNA. The gist of the method:
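Cells: HepG2, transiently transfected with GAL4-UAS reporter units plus LXRb-Gal4 fusion. Treatment: 24 h. Detection: reporter mRNA by RT-PCR, 6-FAM labelling, HpaI digestion, capillary electrophoresis.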

Sequence of Bile acid receptor (Homo sapiens) (Q96RI1 whole entry, looked up, the tested form may be a part): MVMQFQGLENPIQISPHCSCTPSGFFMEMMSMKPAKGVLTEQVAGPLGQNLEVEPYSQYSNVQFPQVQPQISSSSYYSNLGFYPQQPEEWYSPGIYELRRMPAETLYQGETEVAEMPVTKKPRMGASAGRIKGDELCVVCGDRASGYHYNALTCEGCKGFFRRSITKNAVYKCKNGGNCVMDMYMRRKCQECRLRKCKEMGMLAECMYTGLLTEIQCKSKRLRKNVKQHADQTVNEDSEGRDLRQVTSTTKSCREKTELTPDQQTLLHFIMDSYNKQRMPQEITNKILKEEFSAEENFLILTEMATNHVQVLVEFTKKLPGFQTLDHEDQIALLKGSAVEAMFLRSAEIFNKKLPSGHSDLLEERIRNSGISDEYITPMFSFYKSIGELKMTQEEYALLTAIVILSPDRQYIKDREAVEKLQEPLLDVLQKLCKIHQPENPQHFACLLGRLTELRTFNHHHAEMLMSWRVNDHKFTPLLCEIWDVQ
Sequence of Oxysterols receptor LXR-beta (Homo sapiens) (P55055 whole entry, looked up, the tested form may be a part): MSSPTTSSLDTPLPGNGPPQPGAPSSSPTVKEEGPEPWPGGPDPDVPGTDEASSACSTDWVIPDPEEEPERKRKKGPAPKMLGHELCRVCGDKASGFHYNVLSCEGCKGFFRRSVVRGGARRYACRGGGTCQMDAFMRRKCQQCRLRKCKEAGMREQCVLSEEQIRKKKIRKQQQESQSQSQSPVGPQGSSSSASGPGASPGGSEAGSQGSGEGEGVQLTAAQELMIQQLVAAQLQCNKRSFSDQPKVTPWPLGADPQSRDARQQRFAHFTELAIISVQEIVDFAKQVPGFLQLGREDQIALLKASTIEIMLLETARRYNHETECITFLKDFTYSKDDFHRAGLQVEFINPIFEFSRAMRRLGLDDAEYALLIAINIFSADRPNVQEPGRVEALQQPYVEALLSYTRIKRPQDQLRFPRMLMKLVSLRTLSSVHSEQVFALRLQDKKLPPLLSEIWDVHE
Sequence of Myc proto-oncogene protein (Homo sapiens) (P01106 whole entry, looked up): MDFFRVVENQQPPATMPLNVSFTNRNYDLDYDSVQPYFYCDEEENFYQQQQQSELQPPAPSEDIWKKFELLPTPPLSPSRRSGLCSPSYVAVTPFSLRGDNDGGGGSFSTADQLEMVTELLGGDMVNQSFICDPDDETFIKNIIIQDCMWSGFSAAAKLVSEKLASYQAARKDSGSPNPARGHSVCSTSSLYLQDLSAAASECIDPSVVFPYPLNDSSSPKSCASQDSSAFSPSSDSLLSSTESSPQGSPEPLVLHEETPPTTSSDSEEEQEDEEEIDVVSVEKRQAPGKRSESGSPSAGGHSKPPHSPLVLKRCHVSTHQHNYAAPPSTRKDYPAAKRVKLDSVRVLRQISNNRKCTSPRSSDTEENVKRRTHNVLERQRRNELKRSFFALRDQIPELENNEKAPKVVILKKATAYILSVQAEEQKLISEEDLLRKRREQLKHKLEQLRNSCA
Sequence of Nuclear respiratory factor 1 (Homo sapiens) (Q16656 whole entry, looked up): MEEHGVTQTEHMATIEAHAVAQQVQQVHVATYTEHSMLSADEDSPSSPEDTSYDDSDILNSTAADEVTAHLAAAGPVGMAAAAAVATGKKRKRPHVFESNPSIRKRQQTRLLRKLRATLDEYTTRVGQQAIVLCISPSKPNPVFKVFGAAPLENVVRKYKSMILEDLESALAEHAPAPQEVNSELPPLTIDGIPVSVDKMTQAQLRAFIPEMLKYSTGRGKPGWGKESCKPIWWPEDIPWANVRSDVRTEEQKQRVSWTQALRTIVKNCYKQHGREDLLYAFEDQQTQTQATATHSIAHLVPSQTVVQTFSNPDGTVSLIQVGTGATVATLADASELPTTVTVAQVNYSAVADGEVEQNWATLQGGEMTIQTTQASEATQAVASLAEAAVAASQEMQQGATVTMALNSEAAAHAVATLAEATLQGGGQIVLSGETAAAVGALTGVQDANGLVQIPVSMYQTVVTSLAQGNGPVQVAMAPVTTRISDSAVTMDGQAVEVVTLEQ
Sequence of Transcriptional activator Myb (Homo sapiens) (P10242 whole entry, looked up): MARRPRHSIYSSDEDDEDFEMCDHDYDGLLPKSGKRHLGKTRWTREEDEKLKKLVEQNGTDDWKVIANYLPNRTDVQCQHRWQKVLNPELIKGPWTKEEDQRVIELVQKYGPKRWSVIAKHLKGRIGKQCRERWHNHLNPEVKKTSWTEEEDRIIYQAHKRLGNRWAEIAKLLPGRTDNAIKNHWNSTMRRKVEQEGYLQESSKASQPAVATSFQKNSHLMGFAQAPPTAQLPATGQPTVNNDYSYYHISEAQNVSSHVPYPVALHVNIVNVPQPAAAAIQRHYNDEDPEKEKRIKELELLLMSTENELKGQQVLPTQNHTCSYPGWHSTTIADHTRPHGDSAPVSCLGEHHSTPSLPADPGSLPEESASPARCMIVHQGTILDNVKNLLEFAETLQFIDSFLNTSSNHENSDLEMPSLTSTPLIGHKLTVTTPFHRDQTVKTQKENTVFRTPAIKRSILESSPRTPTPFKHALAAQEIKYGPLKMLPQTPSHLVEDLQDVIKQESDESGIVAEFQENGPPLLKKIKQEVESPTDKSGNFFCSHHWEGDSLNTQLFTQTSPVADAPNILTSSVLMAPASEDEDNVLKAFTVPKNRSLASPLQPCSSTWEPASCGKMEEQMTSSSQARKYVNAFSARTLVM
Sequence of Cellular tumor antigen p53 (Homo sapiens) (P04637 whole entry, looked up): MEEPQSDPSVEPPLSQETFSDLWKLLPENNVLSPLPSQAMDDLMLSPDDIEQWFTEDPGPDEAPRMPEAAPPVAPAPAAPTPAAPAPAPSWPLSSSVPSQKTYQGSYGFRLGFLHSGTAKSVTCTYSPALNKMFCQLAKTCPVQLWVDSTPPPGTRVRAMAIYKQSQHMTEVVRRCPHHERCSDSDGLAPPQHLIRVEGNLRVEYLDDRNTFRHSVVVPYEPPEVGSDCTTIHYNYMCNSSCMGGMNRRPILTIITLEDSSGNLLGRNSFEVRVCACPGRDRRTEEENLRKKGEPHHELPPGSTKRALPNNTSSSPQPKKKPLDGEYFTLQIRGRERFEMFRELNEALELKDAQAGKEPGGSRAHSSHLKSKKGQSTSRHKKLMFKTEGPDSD
Sequence of Nuclear receptor subfamily 4 group A member 2 (Homo sapiens) (P43354 whole entry, looked up): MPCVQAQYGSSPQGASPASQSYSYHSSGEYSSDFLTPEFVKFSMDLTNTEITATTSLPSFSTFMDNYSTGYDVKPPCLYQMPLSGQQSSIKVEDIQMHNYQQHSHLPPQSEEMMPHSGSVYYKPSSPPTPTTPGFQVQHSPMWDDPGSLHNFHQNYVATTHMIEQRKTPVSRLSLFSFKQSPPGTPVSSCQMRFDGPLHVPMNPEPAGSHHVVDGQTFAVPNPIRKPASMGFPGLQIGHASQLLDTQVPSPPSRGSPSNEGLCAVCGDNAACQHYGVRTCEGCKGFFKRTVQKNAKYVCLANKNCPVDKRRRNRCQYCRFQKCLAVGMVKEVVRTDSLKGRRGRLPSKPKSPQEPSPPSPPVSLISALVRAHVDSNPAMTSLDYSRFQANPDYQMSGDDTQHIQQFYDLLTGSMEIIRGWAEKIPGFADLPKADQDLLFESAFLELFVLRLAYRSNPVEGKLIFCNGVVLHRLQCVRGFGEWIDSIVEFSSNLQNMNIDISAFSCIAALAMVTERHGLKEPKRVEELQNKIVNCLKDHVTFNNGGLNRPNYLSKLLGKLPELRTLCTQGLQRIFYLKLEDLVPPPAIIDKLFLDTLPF
Sequence of Hepatocyte nuclear factor 4-alpha (Homo sapiens) (P41235 whole entry, looked up): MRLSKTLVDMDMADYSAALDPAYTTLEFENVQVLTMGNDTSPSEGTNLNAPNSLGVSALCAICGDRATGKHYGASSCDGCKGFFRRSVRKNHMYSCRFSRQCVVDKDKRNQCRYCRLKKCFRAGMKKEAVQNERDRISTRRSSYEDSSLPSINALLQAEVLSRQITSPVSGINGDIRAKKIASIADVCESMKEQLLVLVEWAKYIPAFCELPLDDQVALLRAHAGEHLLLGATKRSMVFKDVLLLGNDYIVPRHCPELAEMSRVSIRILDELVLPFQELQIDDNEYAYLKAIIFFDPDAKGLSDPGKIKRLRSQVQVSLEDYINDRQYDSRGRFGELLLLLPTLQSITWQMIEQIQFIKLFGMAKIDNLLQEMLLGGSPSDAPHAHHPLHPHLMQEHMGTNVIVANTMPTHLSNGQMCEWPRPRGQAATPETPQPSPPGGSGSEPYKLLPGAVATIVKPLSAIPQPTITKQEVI
Sequence of Oxysterols receptor LXR-alpha (Homo sapiens) (Q13133 whole entry, looked up, the tested form may be a part): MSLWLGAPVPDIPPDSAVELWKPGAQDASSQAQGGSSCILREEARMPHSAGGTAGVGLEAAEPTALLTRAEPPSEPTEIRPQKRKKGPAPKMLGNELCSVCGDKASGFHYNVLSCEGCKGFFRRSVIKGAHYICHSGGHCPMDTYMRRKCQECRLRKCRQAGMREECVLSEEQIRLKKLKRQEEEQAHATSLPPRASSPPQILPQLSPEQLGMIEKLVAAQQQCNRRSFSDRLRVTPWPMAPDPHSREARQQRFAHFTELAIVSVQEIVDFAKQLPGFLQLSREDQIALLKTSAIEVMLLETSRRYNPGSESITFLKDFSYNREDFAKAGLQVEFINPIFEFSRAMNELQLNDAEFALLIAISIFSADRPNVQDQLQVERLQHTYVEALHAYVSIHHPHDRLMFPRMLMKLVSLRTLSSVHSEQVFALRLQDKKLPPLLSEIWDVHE

`NC(=O)C(F)(F)C(F)(F)C(F)(F)C(F)F`: the outcome in assay [1], in [2], in assay [3], in assay [4], in assay [5] and in [6] was inactive. Moreover, the outcome in assay [7], in [8], in [9], in assay [10], in [11] and in [12] was inactive. Further, in [13], the result was inactive.
With `COC(F)(C(F)F)C(F)(F)F` (configuration not stated), the result in assay [14], in [1], in [15], in [3], in assay [4] and in [5] was inactive. Besides, the result in [6], in assay [7], in assay [8], in assay [9], in assay [10] and in assay [11] was inactive. Further, in assay [12], the result was inactive.
Take `OCCCCC(F)(F)C(F)(F)C(F)(F)C(F)(F)F`: the compound was called inactive in assay [16], in assay [17], in [1], in assay [2], in [3] and in assay [4]. Moreover, the call in assay [5], in [6], in assay [7], in [8], in assay [9] and in assay [10] was inactive. For the same compound, the outcome in assay [11] and in assay [12] was inactive.
Consider `O=C(O)C(F)(F)OC(F)(F)C(F)(F)OC(F)(F)C(F)(F)OC(F)(F)F`, for which the compound was called inactive in assay [16], in [18], in assay [1], in assay [2], in [15] and in assay [3]. In addition, the result in [4], in [5], in [6], in assay [7], in [10] and in [11] was inactive. Moreover, the result in assay [12] was inactive. The AC50 in assay [8] is 37.8 µM (active).
For `O=C=Nc1cccc2c(N=C=O)cccc12`, the compound was classed as inactive in [19], in assay [3], in assay [4], in assay [5], in [6] and in assay [7]. The call in assay [8], in [10], in assay [11] and in assay [12] was inactive.
Consider `CCN(CC)c1ccc(C=O)cc1`, for which the compound was classed as inactive in assay [19], in [17], in assay [1], in assay [3], in assay [4] and in [5]. Besides, the compound was called inactive in assay [6], in assay [7], in assay [8], in assay [9], in [10] and in assay [11]. In addition, the outcome in [12] and in assay [13] was inactive.
In the case of `Brc1ccccn1`, the call in assay [16], in [19], in [17], in assay [1], in assay [2] and in [15] was inactive. Also, the outcome in [3], in [4], in assay [5], in assay [6], in assay [7] and in [8] was inactive. Also, the compound was classed as inactive in assay [9] and in [10].

For orientation: AC50 means the concentration at which the activity in the assay is half-maximal.
